Earlier results on 32 compounds are cited in PubChem BioAssay AID977611.

Among all 3,900 compounds or so, about 3,900 (100%) were called active. Cut-off not given; nearly all actives show Kd up to about 4200 µM. The set was probably picked from earlier hits. Some of the results follow. Starred links: 1 amine or outer side, 2 acyl side, 3 side chain; linkers in the order of their positions; H or OH if unused. *1 amine or outer side, *2 acyl side, *3 side chain or, on linkers, in order; H or OH if unused. Where a SMILES comes first, the peptide text is derived from it. Non-standard residues stand in square brackets, D forms with d. Square brackets hold non-standard residues; d marks the D form. Residues, ends and D or L forms follow the SMILES beside them. Peptide text beside a SMILES is read from it. [ ]: non-standard residue; d: D form. ξ: configuration not given here. X1 = O=C([C@H](Cc1ccc(O[P+](O)(O)O)cc1)N[*:1])[*:2]; Thr(P(OH)3+) = C[C@@H](O[P+](O)(O)O)[C@H](N)C(=O)O; Orn(CH(NH2)2) = NC(N)NCCC[C@H](N)C(=O)O; ξE = NC(CCC(=O)O)C(=O)O

A short description of this data set: PubChem AID 977611. The conditions noted are these: PDB protein-ligand complexes, literature Kd.

Turning to `O=C1C=C(O)C=CC1S(=O)(=O)n1cc2ccc(O)cc2c1` (stereo not drawn), where the note is “PDB entry 4mpe”, the equilibrium dissociation constant (Kd) (as a rule, a measure of binding affinity in units of concentration) is 426 nM (active). As for `C/C(O)=[N+](/O)CCC[C@@H]1NC(=O)CNC(=O)CNC(=O)CNC(=O)C(CCCN(O)C(C)O)NC(=O)[C@H](CCCN(O)C(C)O)NC1=O.[Fe]` (stereo partly drawn), where the note is “protein: Iron-compound ABC transporter, iron compound-binding protein, PDB entry 4hmq”, the Kd was 5.8 nM (active). H-LLPTLPKLPSL-OH: the Kd (protein: Ankyrin Repeat Domains of Human ANKRA2, PDB entry 3v2x) was 4500 nM (active). In the case of H-APTLPKLPSLS-OH, the Kd (protein: Ankyrin Repeat Domains of Human ANKRA2, PDB entry 3v2o) is 4900 nM (active).

With `C[C@@H](O)[C@H](N)C(=O)N[C@@H](CCCNC(N)N)C(=O)N[C@@H](CO)C(=O)N[C@@H](CCCCN)C(=O)N[C@@H](Cc1ccccc1)C(=O)N[C@@H](Cc1ccccc1)C(=O)N[C@@H](CC(N)=O)C(=O)O` (H-T[Orn(CH(NH2)2)]SKFFN-OH), under “protein: C-terminal domain of the Saccharomyces cerevisiae MUTL alpha (MLH1/PMS1) heterodimer, PDB entry 4fmo”, the Kd is 2940 nM (active). As for `CC(=O)N[C@H](C(=O)N[C@@H](CCCNC(N)N)C(=O)N[C@@H](CO)C(=O)N[C@@H](CCCCN)C(=O)N[C@@H](Cc1ccc(O)cc1)C(=O)N[C@@H](Cc1ccccc1)C(=O)N[C@@H](CCCCN)C(=O)O)C(C)C` (Ac-V[Orn(CH(NH2)2)]SKYFK-OH), under “protein: C-terminal domain of the Saccharomyces cerevisiae MUTL alpha (MLH1/PMS1) heterodimer, PDB entry 4fmn”, the dissociation constant Kd was 750 nM (active).

Turning to H-DADTLLHFATESTPD-OH, the Kd (protein: Beta-catenin-interacting protein 1, PDB entry 1t08) was 3100 nM (active). For H-HPVGDADYFEY-OH, the equilibrium dissociation constant (Kd) (protein: LA class I histocompatibility antigen, B-35 alpha chain HLA-B 35:01, PDB entry 4pr5) was 2200 nM (active); the dissociation constant Kd (protein: MHC class I antigen HLA-B 35:08, PDB entry 4prd) is 25400 nM (active); the Kd (protein: MHC class I antigen-Beta-2-microglobulin, PDB entry 4prh) was 25400 nM (active).

For the compound `CC(C)C[C@H](NC(=O)[C@H](C)NC(=O)[C@H](CCC(=O)O)NC(=O)[C@H](CC(=O)O)NC(=O)[C@H](Cc1ccc(O)cc1)NC(=O)[C@H](CO)NC(=O)[C@@H]1CCCN1C(=O)[C@H](CC(C)C)NC(=O)CNC(=O)[C@@H](N)[C@@H](C)O)C(=O)N[C@@H](Cc1cnc[nH]1)C(=O)O` (H-TGLPSYDEALH-OH), the Kd (protein: E3 ubiquitin-protein ligase NEDD4, PDB entry 2ez5) was 3000 nM (active). As to `CC(=O)N[C@@H](Cc1cnc[nH]1)C(=O)N[C@@H](CO)C(=O)N[C@@H](CCCCN)C(=O)N[C@@H](Cc1ccc(O)cc1)C(=O)N1CCC[C@H]1C(=O)N[C@@H](CC(C)C)C(=O)N1CCC[C@H]1C(=O)N1CCC[C@H]1C(=O)N[C@@H](CC(C)C)C(=O)N1CCC[C@H]1C(=O)N[C@@H](CO)C(=O)N[C@@H](CC(C)C)C(N)=O` (Ac-HSKYPLPPLPSL-NH2), the Kd (protein: Tyrosine-protein kinase HCK, PDB entry 2oi3) was 230 nM (active). For H-ANPHGAARAEVY-OH, where the note is “protein: WD repeat-containing protein 5, WDR5, PDB entry 4erz”, the Kd is 88 nM (active). For `CC(C)C[C@H](NC(=O)[C@H](CC(=O)O)NC(=O)[C@H](Cc1ccc(O)cc1)NC(=O)[C@H](CC(C)C)NC(=O)[C@H](CCC(=O)O)NC(=O)[C@H](Cc1cnc[nH]1)NC(=O)[C@H](CC(C)C)NC(=O)[C@@H](NC(=O)[C@@H]1CCCN1C(=O)[C@@H]1CCCN1)[C@@H](C)O)C(=O)O` (H-PPTLHELYDL-OH), the equilibrium dissociation constant (Kd) (protein: Retinoblastoma-associated protein, PDB entry 2r7g) was 900 nM (active). Turning to H-EPPLNPHGSARAEVHA-OH, the Kd (protein: WD repeat-containing protein 5, WDR5, PDB entry 4esg) was 2760 nM (active). Regarding H-HPVGEADYFEY-OH, under “protein: MHC class I antigen-Beta-2-microglobulin, PDB entry 4pri”, the Kd was 93200 nM (active).

As for `CC[C@H](C)[C@H](NC(=O)[C@H](Cc1ccc(O)cc1)NC(=O)[C@@H](N)C(C)C)C(=O)N[C@@H](Cc1cnc[nH]1)C(=O)N1CCC[C@H]1C(=O)N[C@@H](Cc1ccccc1)C(=O)O`, the equilibrium dissociation constant (Kd) (protein: Aminopeptidase N, PDB entry 4fys) was 15000 nM (active). Regarding H-HPVGQADYFEY-OH, the Kd runs as follows: (protein: LA class I histocompatibility antigen, B-35 alpha chain HLA-B 35:011, PDB entry 4pra) 2200 nM (active); (protein: MHC class I antigen HLA-B 35:08, PDB entry 4pre) 181000 nM (active); (protein: MHC class I antigen-Beta-2-microglobulin, PDB entry 4prp) 2200 nM (active). For the compound H-TLVSMPPLPGLDLAGS-OH, the Kd (protein: Ankyrin Repeat Domains of Human DNA-binding protein RFXANK, PDB entry 3v30) was 184000 nM (active).

Take H-HPVAEADYFEY-OH: the dissociation constant (Kd) by setting is: (protein: HLA class I histocompatibility antigen, B-35 alpha chain, PDB entry 4prn) 2200 nM (active); (protein: MHC class I antigen HLA-B 35:08, PDB entry 4prb) 132000 nM (active). For the compound `COc1cc(NC(=O)C[C@@]2(C)C[C@H](c3cccc(Cl)c3)[C@@H](c3ccc(Cl)c(F)c3)N([C@H](CS(=O)(=O)C(C)(C)C)C3CC3)C2=O)ccc1C(=O)O`, the Kd (protein: E3 ubiquitin-protein ligase Mdm2, PDB entry 4wt2) was 0.038 nM (active). In the case of `CC(C)C[C@H](NC(=O)[C@H](CC(C)C)NC(=O)[C@H](CCCNC(N)N)NC(=O)[C@@H](N)CC(N)=O)C(=O)N[C@@H](CC(C)C)C(=O)N[C@H](C(=O)NCC(=O)O)[C@@H](C)O`, the dissociation constant (Kd) (protein: Chaperone protein DnaK, PDB entry 4ezw) was 1000 nM (active).

Consider `CSCC[C@H](NC(=O)[C@H](CC(C)C)NC(=O)[C@H](CCCNC(N)N)NC(=O)[C@@H](N)CC(N)=O)C(=O)N[C@@H](CC(C)C)C(=O)N[C@H](C(=O)NCC(=O)O)[C@@H](C)O` (H-N[Orn(CH(NH2)2)]LMLTG-OH), for which, under “protein: Chaperone protein DnaK, PDB entry 4ezx”, the dissociation constant Kd is 1600 nM (active). As to `COc1cc(OC)c2c(=O)[nH]c(-c3cc(C)c(O)c(C)c3)nc2c1`, the dissociation constant Kd runs as follows: (protein: Bromodomain-containing protein 2, PDB entry 4mr5) 251 nM (active); (protein: Bromodomain-containing protein 4, PDB entry 4mr3) 1140 nM (active). Consider `COc1ccc(Nc2nc3cc(C(=O)O)ccc3n2Cc2ccccc2C(F)(F)F)cc1F`, for which, under “protein: KINESIN-LIKE PROTEIN KIF11, PDB entry 3zcw”, the Kd is 650 nM (active). Consider `C[C@@H](O)[C@H](N)C(=O)N[C@@H](CC(N)=O)C(=O)N[C@@H](CCC(=O)O)C(=O)N[C@@H](Cc1ccc(O[P+](O)(O)O)cc1)C(=O)N[C@H](C(=O)N[C@@H](CCC(=O)O)C(=O)NCC(=O)N1CCC[C@H]1C(=O)N[C@H](C(=O)O)[C@@H](C)O)[C@@H](C)O` (H-TNE[X1]TEGPT-OH), for which the dissociation constant (Kd) (protein: E3 ubiquitin-protein ligase CBL, PDB entry 3bum) was 320 nM (active). For `CC(C)C[C@H](NC(=O)[C@H](CC(N)=O)NC(=O)[C@@H](N)CCCNC(N)N)C(=O)N[C@@H](Cc1ccccc1)C(=O)NCC(=O)N1CCC[C@H]1C(=O)O` (H-[Orn(CH(NH2)2)]NLFGP-OH), the Kd (protein: phospho-CDK2/cyclin A, PDB entry 1h27) was 2500 nM (active). As for `C[C@@H](O)[C@H](NC(=O)[C@H](CC(N)=O)NC(=O)[C@@H](N)CCCNC(N)N)C(=O)N[C@@H](CC(N)=O)C(=O)N[C@@H](CCC(=O)O)C(=O)N[C@@H](Cc1ccc(O[P+](O)(O)O)cc1)C(=O)N[C@H](C(=O)N[C@@H](CCC(=O)O)C(=O)NCC(=O)N1CCC[C@H]1C(=O)O)[C@@H](C)O[P+](O)(O)O` (H-[Orn(CH(NH2)2)]NTNE[X1][Thr(P(OH)3+)]EGP-OH), the dissociation constant Kd (protein: E3 ubiquitin-protein ligase CBL c-Cbl TKB domain, PDB entry 3ob1) was 3830 nM (active). Turning to `CC(C)C[C@H](NC(=O)[C@@H](N)CC(=O)O)C(=O)N[C@@H](Cc1ccc(O)cc1)C(=O)NCC(=O)O` (H-DLYG-OH), the Kd (protein: E3 ubiquitin-protein ligase RNF31 HOIP PUB Domain, PDB entry 4p0a) was 30300 nM (active). Consider `CC(C)C[C@H](NC(=O)[C@H](CS)NC(=O)[C@H](CCC(=O)O)NC(=O)[C@H](Cc1ccc(O)cc1)NC(=O)CNC(=O)[C@H](Cc1ccc(O)cc1)NC(=O)C(CCC(=O)O)NC(=O)[C@H](CCC(=O)O)NC(=O)[C@@H](N)CC(=O)O)C(=O)N[C@@H](CC(=O)O)C(=O)O` (stereo partly drawn) (H-DE[ξE]YGYECLD-OH), for which the equilibrium dissociation constant (Kd) (protein: AP-2 complex subunit mu-1, PDB entry 2pr9) is 42.2 nM (active). Take `CCc1cn([C@@H]2O[C@H](CO)[C@@H](O)[C@H]2O)c2ncnc(N)c12`: for the setting “protein: Adenosine kinase ADK, PDB entry 4pvv”, the dissociation constant (Kd) is 330 nM (active). For the compound `O[C@@H]1[C@H](O)[C@@H](CO[P+](O)(O)O)O[C@H]1n1cnc2c(NCc3ccco3)ncnc21`, the equilibrium dissociation constant (Kd) (protein: 2'-deoxynucleoside 5'-phosphate N-hydrolase 1, DNPH1 (RCL), PDB entry 4kxn) is 800 nM (active). Regarding `CC(C)=CCNc1ncnc2c1ncn2[C@@H]1O[C@H](CO[P+](O)(O)O)[C@@H](O)[C@H]1O`, for the setting “protein: 2'-deoxynucleoside 5'-phosphate N-hydrolase 1, DNPH1 (RCL), PDB entry 4kxm”, the Kd is 2600 nM (active). Turning to `CNc1ncnc2c1ncn2[C@@H]1O[C@H](CO)[C@@H](O)[C@H]1O`, under “protein: YTH domain-containing family protein 2 YTH-YTHDF2, PDB entry 4rdn”, the Kd was 1200 nM (active).
